Source: PubChem BioAssay
Most compounds without a hit are left out; they make up all but 12% or so of the library.
HP1b binding inh: HP1-beta chromodomain-methylated histone interaction inhibition; P83916; AlphaScreen HP1-beta / biotin-H3K9me3 peptide binding; Potency, µM (series often up to 114 µM), for the others: at the highest dose activity change, negative = inhibition, hits mostly inhibitors; hit rate 0.56% among 390,000; AID 540317; also: potency is read from the fitted curve at half-maximal effect; nearly all actives have a fitted effect of over 70% in size
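AlphaScreen: HP1-beta (50 nM) preformed 30 min with biotin-H3(1-18)K9me3 peptide (50 nM) in PBS pH 7.4, 0.01% Tween-20. Compound added for 30 min at RT, then streptavidin donor/nickel chelate acceptor beads (10 ug/mL) for 30 min.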
PLK1 PBD inh: PLK1 (human) polo-box domain binding inhibition. P53350. Plk1 PBD binding of FITC phosphopeptide, fluorescence polarization. Potency, µM, inactives show max response, negative = inhibition, usual class: inhibitors. hit rate 2.8% among 360,000; also: potency is read from the fitted curve at half-maximal effect; series mostly up to about 57 µM; % is scaled to controls: 0 for no effect and ±100 for the full control effect; nearly all actives have a fitted effect of over 65% in size
PI5P4Ka inh: PI5P4K alpha (human) kinase inhibition | PI5P4Kalpha enzyme, ADP-Glo luminescence, 60 min; active compounds read low | max response, % | hit rate 1.2% among 330,000; active = max response of -50% or lower; inconclusive = between -30% and -50%; inactive = -30% or higher; also: value at the top dose of about 77 µM; % is scaled to controls: 0 for no effect and ±100 for the full control effect
Target sequence (P48426 whole entry, looked up): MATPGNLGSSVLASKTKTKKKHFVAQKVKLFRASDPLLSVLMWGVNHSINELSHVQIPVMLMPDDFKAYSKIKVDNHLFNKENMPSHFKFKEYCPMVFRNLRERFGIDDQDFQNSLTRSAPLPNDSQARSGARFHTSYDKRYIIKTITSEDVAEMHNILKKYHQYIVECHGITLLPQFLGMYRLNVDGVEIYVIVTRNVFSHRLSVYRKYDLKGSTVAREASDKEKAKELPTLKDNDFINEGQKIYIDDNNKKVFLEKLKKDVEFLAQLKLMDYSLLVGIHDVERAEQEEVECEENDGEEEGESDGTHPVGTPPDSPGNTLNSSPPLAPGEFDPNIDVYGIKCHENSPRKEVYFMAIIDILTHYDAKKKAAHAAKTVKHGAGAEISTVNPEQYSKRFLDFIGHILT
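qHTS, 1536-well: enzyme/substrate mix, compound by pin tool, 5 microM ATP final; RT 60 min; ADP-Glo reagents 1 (45 min) then 2 (30 min); luminescence.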
BAZ2B block: blocks human BAZ2B; AID 504333; Potency, µM (top dose mostly 114 µM), inactives show at the top dose activity change, negative = inhibition, hits mostly inhibitors; Q9UIF8; AlphaScreen BAZ2B-H3K14Ac peptide displacement; hit rate 4.4% among 360,000; also: potency is read from the fitted curve at half-maximal effect; % is scaled to controls: 0 for no effect and ±100 for the full control effect; nearly all actives have a fitted effect of over 60% in size
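In this displacement format the biotinylated H3(5-23) peptide acetylated at Lys14 serves as ligand at 50 nM, with BAZ2B at 50 nM in PBS pH 7.4 containing 0.01% Tween-20. Donor and acceptor beads are 10 ug/mL final.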
JMJD2A Tudor: JMJD2A Tudor domain (human) inhibition. AlphaScreen JMJD2A-Tudor / H3K4me3 peptide binding. AID 504339. hit rate 4.4% among 390,000. Potency, µM (doses to about 114 µM), inactives show top-dose activity change, negative = inhibition, hits mostly inhibitors; also: potency is read from the fitted curve at half-maximal effect; % is scaled to controls: 0 for no effect and ±100 for the full control effect; nearly all actives have a fitted effect of over 50% in size
G9a inh: G9a (human) methyltransferase inhibition; G9a H3K9 monomethylation, AlphaScreen, 2 h; Potency, µM (titrated, usually from 102 µM), for inactives: at the top dose activity, negative = inhibition, hits mostly inhibitors; hit rate 8.8% among 350,000; AID 504332; also: potency is read from the fitted curve at half-maximal effect; % is scaled to controls: 0 for no effect and ±100 for the full control effect; nearly all actives have a fitted effect of over 75% in size
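Signal arises when biotinylated H3K9 peptide, once monomethylated, bridges streptavidin donor and antibody-captured acceptor beads. Enzyme at 20 nM was preincubated 15 min with test compounds; peptide 500 nM and SAM 20 uM then reacted for 2 h.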
An asterisk follows results filed as active; u = inconclusive; x = no result shown; [ ] = dose if it differs, or a comment. Unless noted, calls follow the shape of the dose curve; as a rule, active = well fitted curve in the direction sought with a large enough effect; inconclusive = small, poorly fitted or top-dose-only effect, or another doubt; inactive = no such curve, though single readings can be large; an effect the other way counts as inactive or inconclusive.

SMILES	HP1b binding inh	PLK1 PBD inh	PI5P4Ka inh	BAZ2B block	JMJD2A Tudor	G9a inh
c1cc(OCCCN2CCCCC2)ccc1CN1CCCCC1	15%	4%	1	-16%	-10%	6%
CC(C)Nc1nc(NC(C)C)nc(NS(=O)(=O)c2ccc(N)cc2)n1	22%	-8%	1	10%	9%	-22%[59 µM]
Cc1c(C(=O)Nc2cccc(C#N)c2)sc2nc3n(c(=O)c12)CCCCC3	36%	x	x	50µM*	-12%	u
COc1ccc(C(=O)N2CCCC(Nc3ccc(C)c(C)c3)C2)c(OC)n1 (stereo unspecified)	-11%	4%	2	u	-35%	45µM*
COc1cccc2c1OC1(C)CC2NC(=O)N1c1cccc(C(=O)Nc2ccc3c(c2)OCCO3)c1 (stereo unspecified)	-22%	30µM*	-9	-5%	-4%[11.4 µM]	-1%[12.7 µM]
CCCNC(=O)c1ccc(N2CCC3(CC2)CC(c2ccccc2)=NO3)c(NC(=O)c2cccc(OC)c2)c1	23%	27µM*	-4	u	56µM*	45µM*
COC(=O)C1=C(C)N(c2ccc(Cl)cc2)/C(=C/c2cccs2)C1=O	27%	-5%	-4	-3%	-5%	5%[59 µM]
Clc1cccc(CN2CCc3c([nH]c4ccccc34)C2)c1Cl	u	u	42	22µM*	22µM*	50µM*
Cc1ccc([C@H]2C[C@H](O)[C@@H](n3cc(COC(=O)c4ccccc4)nn3)CN2Cc2cccs2)cc1	x	-16%	16	x	x	x
Cc1cc(C)cc(NC(=O)c2cn3c4c(ccc(Cl)c4c2=O)OC(C)C3)c1 (stereo unspecified)	30%	x	x	-3%	-10%	u
CCOc1ccc(OCCCCNC(C)(C)C)cc1	-5%	-15%	2	50µM*	35µM*	22µM*
O=C(Nc1sc2c(c1C(=O)O)CCCC2)c1ccccc1Cl	24%	-7%	-3	-2%	-19%	24%[0.501 µM]
COc1ccc(C(CC(=O)NCc2ccccc2)Sc2n[nH]c(-c3ccc(Cl)cc3)n2)cc1 (stereo unspecified)	20%	-8%	2	7%	-17%	25µM*
Cc1ccc(Cl)cc1N1CCN(C(=O)Cc2cn(C)c3ccccc23)CC1	u	-3%	3	u	u	13µM*
COCCn1c(C)cc(/C=C2/SC(=O)N(C(C)C(=O)OC)C2=O)c1C (stereo unspecified)	-6%	-4%	3	u	u	u
CCc1ccc(NC(=O)C(C)Sc2nc(-c3ccco3)c(C#N)c(=O)[nH]2)cc1 (stereo unspecified)	-13%	24µM*	-57*	u	u	50µM*
Cc1cccc(C)c1NC(=O)C1(C)CN(S(C)(=O)=O)CC(=O)N1Cc1cccs1 (stereo unspecified)	x	-4%	-2	x	x	x
COc1ccc(C)cc1Nc1nc(C)nc2sc(C)cc12	14%	30µM*	-3	-13%	u	-12%
Cc1ccc(S(=O)(=O)C2CS(=O)(=O)CC2O)cc1 (stereo unspecified)	29%	-21%	x	31%	-10%	21%[12.7 µM]
Cc1ccc(NCSc2ccc(Cl)cc2)cc1	-10%[57 µM]	-18%	27	x	-33%	x
C=CCOc1c(Br)cc(/C=C2/C(=O)ON=C2C)cc1OC	12%	4.7µM*	-5	u	20µM*	32µM*
COc1ccc(NC(=O)c2c(N)c(C(=O)c3ccc(OC)cc3)n3ccccc23)cc1	14%	x	x	-2%	-21%	-3%[59 µM]
CC(C)CNC(=O)C1CCN(Cc2ccc(OCc3ccccc3)cc2)CC1	u	4%	7	u	1.1µM*	u
COc1ccc(OCC(=O)NS(=O)(=O)c2ccc(Cl)cc2)cc1	34%	-2%	3	1%	-3%	17%[59 µM]
Cc1cccc(NC(=O)N2CCC(CN3CCOCC3)CC2)c1C	37%	x	x	-1%	-12%	0%[59 µM]
COc1ccc(C(=O)COC(=O)c2cnc(C)cn2)c(OC)c1	-5%	-2%	-56*	7%	-19%	-23%
Nc1ncnc2c1ncn2COC(CO)CO	4%[57 µM]	x	x	x	-2%[57.1 µM]	x
COc1cccc(NC(=O)CCc2nnc3ccc(N4CCN(c5cccc(OC)c5)CC4)nn23)c1	-4%	6µM*	-5	1%	u	11%
